Pol kappa inh – blocks human DNA polymerase kappa activity. Q9UBT6. purified Pol kappa, fluorescent DNA synthesis assay, 10 min. Potency, µM (top dose mostly 107 µM), inactives show at the top dose activity, negative = inhibition, hits mostly inhibitors. 400,000 compounds, 0.53% hits. AID 588579; also: potency is read from the fitted curve at half-maximal effect; % is scaled to controls: 0 for no effect and ±100 for the full control effect
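Readout: fluorescence, taken kinetically at 0 and 10 min. Conditions: 10 nM Pol kappa, 15 min RT compound preincubation, 50 nM substrate final. Controls: enzyme-free buffer wells.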
WRN helicase inh – blocks human WRN helicase; Q14191; WRN helicase unwinding, fluorescent forked duplex, kinetic; Potency, µM (doses to about 114 µM), without a hit: at the top dose activity change, negative = inhibition, actives largely listed as inhibitors; 360,000 compounds, 0.46% hits; also: potency is read from the fitted curve at half-maximal effect; % is scaled to controls: 0 for no effect and ±100 for the full control effect; nearly all actives have a fitted effect of over 55% in size
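Fluorescence dequenching readout, ex 525 nm/em 598 nm, kinetic mode: forked duplex DNA (100 nM final) with adjacent fluorophore and quencher unwound by WRN (20 nM final) with 2 mM ATP. Compound preincubation 15 min, room temperature.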
POLH inh – blocks human DNA polymerase eta activity; Q9Y253; recombinant Pol eta, fluorescent DNA replication assay; Potency, µM (top dose mostly 114 µM), inactives show top-dose activity change, negative = inhibition, most hits filed as inhibitors; 390,000 compounds, 1.2% hits; also: potency is read from the fitted curve at half-maximal effect; % is scaled to controls: 0 for no effect and ±100 for the full control effect
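Pol eta at 10 nM preincubated with compounds 15 min at room temperature; reaction started with fluorescent substrate (50 nM final) and read kinetically at 0 and 10 min.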
Pol beta inh – DNA polymerase beta (human) inhibition; Pol beta primer extension/strand displacement, fluorescence kinetic; 340,000 compounds, 1.3% hits; P06746; AID 485314; Potency, µM (doses to about 114 µM), without a hit: at the highest dose activity change, negative = inhibition, most hits filed as inhibitors; also: potency is read from the fitted curve at half-maximal effect; % is scaled to controls: 0 for no effect and ±100 for the full control effect
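Reaction started by 50 nM substrate onto compound-treated Pol beta (10 nM, 15 min preincubation, room temperature); plates read at 0 min and 10 min. Normalized concentration-effect data fitted by four-parameter Hill equation.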
Pol iota inh – DNA polymerase iota (human) inhibition; Potency, µM (doses to about 115 µM), for the others: at the top dose activity, negative = inhibition, usual class: inhibitors; Pol iota fluorescent replication assay, 10 min; 390,000 compounds, 1% hits; AID 588590; Q9UNA4; also: potency is read from the fitted curve at half-maximal effect
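Pol iota at 10 nM preincubated 15 min with compounds at room temperature; reaction started with fluorescent substrate, 50 nM final. Fluorescence read kinetically at 0 and 10 min; buffer-only wells as negative control.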
PI5P4Ka inh – blocks human PI5P4K alpha kinase activity | max response, % | PI5P4Kalpha enzyme, ADP-Glo luminescence, 60 min; active compounds read low | P48426 | 330,000 compounds, 1.2% hits; active = max response of -50% or lower; inconclusive = between -30% and -50%; inactive = -30% or higher; also: value at the top dose of about 77 µM; % is scaled to controls: 0 for no effect and ±100 for the full control effect
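Compounds were pin-transferred onto PI5P4Kalpha and substrate in HEPES pH 7.4 buffer with EGTA, CHAPS and 5% DMSO. ATP (5 microM final) started the reaction, which ran 60 minutes at room temperature before ADP-Glo detection.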
TbPGK inh – validation of Trypanosoma brucei phosphoglycerate kinase inhibitors. shares compounds with Pol kappa inh. TbPGK coupled GAPDH assay, Kinase-Glo luminescence. Potency, µM (highest dose often 57.5 µM), for inactives: at the highest dose activity change, negative = inhibition, usual class: inhibitors. 500 compounds, 79% hits; also: potency is read from the fitted curve at half-maximal effect; % is scaled to controls: 0 for no effect and ±100 for the full control effect; nearly all actives have a fitted effect of over 65% in size
Target sequence (P07378 whole entry, looked up): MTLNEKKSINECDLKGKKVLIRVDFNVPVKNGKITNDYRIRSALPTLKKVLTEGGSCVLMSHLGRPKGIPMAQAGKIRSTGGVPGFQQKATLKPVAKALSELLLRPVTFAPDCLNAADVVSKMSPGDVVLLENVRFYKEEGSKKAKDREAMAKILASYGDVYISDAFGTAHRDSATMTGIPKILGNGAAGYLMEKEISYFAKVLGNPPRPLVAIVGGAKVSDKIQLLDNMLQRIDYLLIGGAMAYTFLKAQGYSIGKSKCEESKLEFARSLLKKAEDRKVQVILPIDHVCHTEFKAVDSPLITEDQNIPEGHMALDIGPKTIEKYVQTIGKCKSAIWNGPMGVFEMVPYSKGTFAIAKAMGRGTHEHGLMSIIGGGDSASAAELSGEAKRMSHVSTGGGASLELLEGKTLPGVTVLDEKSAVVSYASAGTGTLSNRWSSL
Pol iota confirm – Inhibitors of human DNA polymerase iota, confirmation; 1,500 compounds, 77% hits; Pol iota primer extension, TAMRA/BHQ fluorescence; Potency, µM, actives largely listed as inhibitors; shares compounds with Pol kappa inh; also: potency is read from the fitted curve at half-maximal effect
* marks the source's active call; other numbers are inactive results; ? = inconclusive; / = no result given; ! = not active in a repeat; [ ] = remark or other dose. Most compounds without a hit are left out; they make up all but 2.8% or so of the library. Unless noted, calls follow the shape of the dose curve; as a rule, active = well fitted curve in the direction sought with a large enough effect; inconclusive = small, poorly fitted or top-dose-only effect, or another doubt; inactive = no such curve, though single readings can be large; an effect the other way counts as inactive or inconclusive.

SMILES	Pol kappa inh	WRN helicase inh	POLH inh	Pol beta inh	Pol iota inh	PI5P4Ka inh	TbPGK inh	others
NC(=O)CC(NC(=O)Cc1ccc(Br)cc1)c1ccc(NC2CCCC2)c([N+](=O)[O-])c1 (stereo not drawn)	-7.1%	6.4%	-1.5%	15.7%	-4.3%	1.0	/
Cc1nc(-c2ccc(C(=O)N3CCCC3)cc2)cs1	1.5%	-29.8%	0.8%	-9.1%	81.5%	?	18.3µM*
C(=C\c1nnc2c3ccccc3ncn12)/c1ccccc1	-7.5%	-0.6%	-14.0%	-2.3%	-4.1%	0.7	/
CC1CCN(C(=O)c2[nH]cnc2C(=O)N2CCN(c3ccccc3)CC2)CC1	-3.4%	1.1%	-9.1%	/	-11.8%	-0.1	/
NS(=O)(=O)c1ccc(-c2ccc(C=O)o2)cc1	-6.1%	4.3%[57.1 µM]	-8.9%	-28.7%	51.0%	-5.0	/
Cn1c(SCC(=O)c2ccc3c(c2)Cc2ccccc2-3)nnc1-c1ccccc1	-6.4%	?	8.91µM*	?	?	-17.0	/	Pol iota confirm=42.3*
O=C(O)c1ccc(-n2cccc2/C=C2\SC(=O)N(Cc3ccc(Cl)c(Cl)c3)C2=O)cc1	/	/	/	/	/	/	/	Pol iota confirm=67*
O=C1c2ccccc2NC(c2ccccc2O)N1Cc1ccco1 (stereo not drawn)	-1.2%	/	/	/	23.9%	/	/
Cc1ccc(NC(=O)CN2C(=O)S/C(=C\c3ccc(-c4cccc(C(=O)O)c4C)o3)C2=O)cc1C	89.1µM*	?	8.91µM*	10µM*	10µM*	?	4.11µM*
Cc1nn(-c2ccccc2)c(N2CCCCC2)c1/C=N/NC(=O)c1ccncc1	-3.7%	-33.3%[57.1 µM]	?	4.3%	71.3%	-14.9	/
O=C(C1CC(=O)N(c2ccc3c(c2)OCCO3)C1)N1CCN(S(=O)(=O)c2ccccc2F)CC1 (stereo not drawn)	-10.4%	-2.0%[11.6 µM]	?	/	?	-28.0	/
CNc1ccc(/C=C(\CCC(=O)O)c2nc3ccccc3s2)cc1[N+](=O)[O-]	-15.0%	?	12.6µM*	31.6µM*	-1.5%	-17.8	/	Pol iota confirm=42.3*
CCCCNC(=O)C[C@@H]1C[C@@]2(C(=O)OCC)CCCC=C2N(Cc2ccco2)C1=O	/	-2.9%	/	/	/	0.7	/
O=C(CCN1C(=O)/C(=C/c2ccc3c(c2)OCO3)SC1=S)Nc1ccc(C(=O)O)cc1	-23.2%	-12.2%[11.6 µM]	?	?	?	-9.9	/	Pol iota confirm=75.2*
COc1ccccc1C(=O)Nc1nc2ccccc2[nH]1	-1.5%	7.6%	-17.5%	24.0%	3.2%	?	5.8µM*
CCN1CCc2c(sc(NC(=O)CSc3ccccc3)c2-c2nc3ccccc3s2)C1	-6.5%	/	-10.4%	2.0%	-9.4%	/	/
O=C(Oc1ccccc1Cl)c1ccc2c(=O)n3c(nc2c1)CCC3	-6.8%	-18.1%	?	/	6.0%	0.1	/
CC(=O)Nc1ccc(S(=O)(=O)Nc2ccc3c(c2)CCC3)cc1	-5.4%	-3.4%	-6.0%	-0.9%	23.2%	6.2	/
CCN(CC)c1ccc(C(=C2C=CC(=[N+](CC)CC)C=C2)c2ccc(S(=O)(=O)O)cc2S(=O)(=O)[O-])cc1	-12.7%	-5.8%[11.6 µM]	20µM*	/	?	-56.6*	16.3µM*
Cc1ccc2ccc(C(Nc3ccccn3)c3ccccc3)c(O)c2n1 (stereo not drawn)	-18.7%	-3.9%	-5.8%	26.5%	22.6%	-14.1	/
CC(=O)c1ccc(-c2ccc(/C=C(/Sc3n[nH]c(C)n3)C(=O)O)o2)cc1	?	-10.6%	39.8µM*	?	?	-14.8	/	Pol iota confirm=47.4*
Cc1cc(C(C)C)n2c(nc3ccccc32)c1C#N	/	/	/	-1.2%	/	/	/
CCCCCC(=O)Nc1cccc(C2=NOC3(C2)C[C@@H](C(N)=O)N(C(=O)c2cc([N+](=O)[O-])cc([N+](=O)[O-])c2C)C3)c1 (stereo partly drawn)	-12.8%	-3.7%	-5.5%	-12.9%	-16.6%	1.2	/
COc1ccc(N=C2SC(C(N)=O)CC(=O)N2Cc2ccc3c(c2)OCO3)cc1 (stereo not drawn)	89.1µM*	-11.0%[57.1 µM]	28.2µM*	?	39.8µM*	1.7	-21.3%
CN(C)c1ccc(/C=C/c2ccc3c4ccccc4ccc3[n+]2-c2ccccc2)cc1	44.7µM*!	12.6µM*	22.4µM*	11.2µM*	20µM*	-87.1*	29.1µM*
SMILES	Pol kappa inh	WRN helicase inh	POLH inh	Pol beta inh	Pol iota inh	PI5P4Ka inh	TbPGK inh	others
CCN1CCN(C(=O)/C=C/c2ccc(C(C)C)cc2)CC1	-7.5%	-13.4%	-1.5%	/	-12.4%	8.4	/
COc1ccc(-n2cccc2/C=C2\C(=N)N3N=C(c4ccco4)SC3=NC2=O)cc1	22.4µM*	?	8.91µM*	5.62µM*	?	-53.2*	3.66µM*
CCOc1ccc(/C=C2\SC(=S)N(CCC(=O)Nc3cccc(C(=O)O)c3)C2=O)cc1	-13.3%	-15.6%[57.1 µM]	44.7µM*	-2.8%	?	0.1	/	Pol iota confirm=75.2*
COc1cc(/C=C/c2nc3ccccc3c(=O)[nH]2)cc(Cl)c1O	-0.6%	-34.5%	?	?	32.7%	4.9	/	Pol iota confirm=?
Nc1[nH]c(C(=O)c2ccccc2)c(-c2ccncc2)c1C(=O)NCc1ccc(Cl)cc1	/	-9.8%	/	/	/	-1.4	/
CC(=O)C1=C(C)NC(SCC(=O)c2ccc(Cl)cc2)=C(C#N)C1CC(C)C (stereo not drawn)	-3.2%	-1.8%	-16.5%	-19.9%	34.8%	2.3	/
O=C1c2ccccc2C(=O)c2cc(Cn3cc(-c4cccc(C(F)(F)F)c4)nn3)ccc21	-7.1%	/	/	/	6.1%	/	/
COc1cc(SC)ccc1C(=O)Nc1nc2ccccc2[nH]1	-2.7%	-0.8%	-18.5%	-8.3%	-1.3%	?	3.26µM*
Cc1csc(NC(=O)c2cn3ccccc3n2)n1	-9.6%	0.8%	-5.4%	?	9.1%	-20.7	18.3µM*
Cc1ccc(N2CC(NC(=O)c3ccc4c(c3)OCO4)CC2=O)cc1 (stereo not drawn)	-6.6%[60.1 µM]	/	-7.8%	-3.0%	19.9%	/	/
CC(=O)Nc1sc2c(c1-c1nc3ccccc3s1)CCN(C(C)C)CC2	/	/	/	/	/	/	/	Pol iota confirm=67*
Cc1ccc(-c2ccc(=O)n(CCC(=O)NCCc3ccccc3)n2)cc1	1.6%[60.1 µM]	/	-1.3%	-27.2%	6.1%	/	/
O=C(CSc1nnc2scc(-c3ccccc3)n12)Nc1nsc(-c2ccccc2)n1	-22.6%	?	?	?	?	/	/	Pol iota confirm=37.7*
Cc1ccccc1/C=C\c1nc2ccccc2c(=O)[nH]1	-3.8%	?	?	25.1µM*	?	2.3	/	Pol iota confirm=?
COc1ccccc1C(=O)Nc1nc2ccccc2s1	14.1%	2.1%	-5.1%	-27.0%	?	?	16.3µM*
COc1ccc(N/C=C2\CCc3ccccc3C2=O)cc1	-7.3%	-12.1%	-15.0%	20.1%	9.3%	?	16.3µM*

Compound activity (PubChem BioAssay)
